This is part of a sample that, as a whole, favours compounds with a hit. Of some 83,000 tested, about 20% had one in any assay.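 Step 1: grow cells in 96-well plates. Step 2: add test compound at a single concentration. Step 3: incubate 48 h. Step 4: record percent growth.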 The source made the active and inactive calls. Rule for the calls: active = growth percent below 10; inactive = the rest.
How the values were obtained:
Assay in all cases: NCI-60 one-dose screen, 48 h (100 = growth as untreated, 0 = no growth, -100 = all killed)
Conditions in all cases: 10 µM unless noted
T-47D breast = tested on: T-47D breast
BT-549 breast = tested on: BT-549 breast
MDA-MB-435 melanoma = tested on: MDA-MB-435 melanoma
SW-620 colon = tested on: SW-620 colon
MCF7 breast = tested on: MCF7 breast
HCT-116 colon = tested on: HCT-116 colon
HCC-2998 colon = tested on: HCC-2998 colon
KM12 colon = tested on: KM12 colon

Measured: growth

C=C(C)[C@@H]1CC[C@]2(C)[C@H](CC[C@@H]3[C@H]4[C@H]5OC[C@@]4(CCC5(C)C)CC[C@]32C)[C@@]1(C)CCCN
active: SW-620 colon -45.1% | MCF7 breast 0.266% | HCT-116 colon 4.71% | HCC-2998 colon -68.4%
inactive: T-47D breast 23% | BT-549 breast 93.8% | MDA-MB-435 melanoma 49.2% | KM12 colon 23.9%

COc1cc(-c2cc3ncccc3c3nc(N)c4cccnc4c23)cc(OC)c1OC
active: MDA-MB-435 melanoma -33.7% | HCT-116 colon 9.87%
inactive: T-47D breast 35% | BT-549 breast 27.6% | SW-620 colon 23.9% | MCF7 breast 21.7% | HCC-2998 colon 40.2% | KM12 colon 30.8%

C=C1C(=O)O[C@H]2[C@H]1CC/C(COC(=O)NCCc1c[nH]c3ccccc13)=C\CC[C@@]1(C)O[C@@H]21
inactive: MDA-MB-435 melanoma 42% | HCC-2998 colon 94.7% | KM12 colon 89.6%
active: T-47D breast -36.9% | BT-549 breast -12.9% | SW-620 colon -33.2% | MCF7 breast 6.64% | HCT-116 colon -89.1%

Cc1nn(-c2ccc(Br)cc2)c2nc3[nH]c(=O)[nH]c(=O)c3nc12
inactive: T-47D breast 102% | BT-549 breast 94.2% | MDA-MB-435 melanoma 99.1% | SW-620 colon 103% | MCF7 breast 93.4% | HCT-116 colon 98.3% | HCC-2998 colon 114% | KM12 colon 103%

COc1ccc(-c2cc(/C=C/C(=O)c3ccc(OC)c(OC)c3)[nH]n2)cc1
inactive: T-47D breast 22.2% | MDA-MB-435 melanoma 21.3% | HCC-2998 colon 92.7%
active: BT-549 breast -34.2% | SW-620 colon -70.5% | MCF7 breast 6.07% | HCT-116 colon -40.7% | KM12 colon -79.9%

COc1cccc(-c2nn(-c3ccccc3)cc2-c2ccnc(NCCCNS(=O)(=O)c3cccc(F)c3)c2)c1
inactive: BT-549 breast 24.3% | MDA-MB-435 melanoma 22.4% | SW-620 colon 39.9% | MCF7 breast 16% | HCT-116 colon 18.4% | HCC-2998 colon 11.7% | KM12 colon 24.5%
active: T-47D breast -1.01%

Cc1cccc2c1NC(=O)[C@@]21[C@H](C(=O)c2ccccc2)[C@]2(C(=O)Nc3ccccc32)[C@H]2CCCN21
inactive: T-47D breast 32.6% [100 µM] | BT-549 breast 10.4% [100 µM] | MDA-MB-435 melanoma 61.8% [100 µM] | SW-620 colon 11.7% [100 µM] | HCC-2998 colon 19.7% [100 µM] | KM12 colon 40.3% [100 µM]
active: MCF7 breast -4.76% [100 µM] | HCT-116 colon -36.1% [100 µM]

Fc1ccc(Nc2ccc3c(OCCCN4CCOCC4)cccc3n2)cc1F
inactive: T-47D breast 78% | BT-549 breast 86.1% | MDA-MB-435 melanoma 78.7% | SW-620 colon 47.6% | MCF7 breast 61.3% | HCT-116 colon 78.5% | HCC-2998 colon 66.3% | KM12 colon 16.1%

O=C1C(=O)c2ccccc2C(O)=C1CCCc1ccc(C2CCCCC2)cc1
inactive: T-47D breast 44% | BT-549 breast 52.6% | MDA-MB-435 melanoma 53.7% | SW-620 colon 36.8% | MCF7 breast 32.9% | HCT-116 colon 19.4% | HCC-2998 colon 29.5% | KM12 colon 24.2%

CC(C)(C)c1nc(-c2ccc(O)c(O)c2)cs1
inactive: T-47D breast 61.6% | BT-549 breast 63.3% | MDA-MB-435 melanoma 36.6% | SW-620 colon 28.6% | MCF7 breast 83% | HCT-116 colon 48.8% | HCC-2998 colon 86.1% | KM12 colon 76.7%

C=CC(=O)N[C@H](Cc1ccc(-c2cc(Cl)cc(Cl)c2)cc1)[C@H](O)[C@@H](O)C(=O)O
inactive: T-47D breast 90% | BT-549 breast 87.4% | MDA-MB-435 melanoma 102% | SW-620 colon 98.1% | MCF7 breast 87% | HCT-116 colon 75.5% | HCC-2998 colon 109% | KM12 colon 99.3%

Cc1nc([P+](c2ccccc2)(c2ccccc2)c2ccccc2)c(Sc2sc(-c3ccccc3)nc2[P+](c2ccccc2)(c2ccccc2)c2ccccc2)o1
active: T-47D breast 4.85% | BT-549 breast -0.458% | MDA-MB-435 melanoma -9.1% | SW-620 colon 9.8% | MCF7 breast 8.1% | HCT-116 colon 3.77% | KM12 colon -0.528%
inactive: HCC-2998 colon 15.2%

Cc1ccc(/C=C(\C#N)c2cc3ccccc3n2C)cc1
inactive: T-47D breast 54.9% | SW-620 colon 31.8% | MCF7 breast 18.4% | HCT-116 colon 16.2% | HCC-2998 colon 17.4% | KM12 colon 22.3%
active: BT-549 breast 0.46% | MDA-MB-435 melanoma -1.88%

c1csc(-c2nc(-c3cc4ccccc4c(N4CCOCC4)n3)cs2)c1
inactive: T-47D breast 71.2% | BT-549 breast 103% | MDA-MB-435 melanoma 38% | SW-620 colon 97.2% | MCF7 breast 80.5% | HCT-116 colon 100% | HCC-2998 colon 103% | KM12 colon 99.7%

Cc1ccc(-c2nc3ccc(Cl)cc3c(=O)n2N2C(=O)CSC2c2ccccc2Cl)cc1 (configuration not stated)
inactive: T-47D breast 75.8% | BT-549 breast 100% | MDA-MB-435 melanoma 66.9% | SW-620 colon 77.8% | MCF7 breast 94.1% | HCT-116 colon 53.1% | HCC-2998 colon 93.4% | KM12 colon 82.3%

COc1cccc(-c2nn(-c3ccccc3)cc2-c2ccnc(NCCCNS(=O)(=O)c3ccc(Cl)cc3)c2)c1
inactive: T-47D breast 14.2% | BT-549 breast 58.1% | MDA-MB-435 melanoma 42.9% | SW-620 colon 62.6% | MCF7 breast 24.3% | HCT-116 colon 31.1% | HCC-2998 colon 33.5% | KM12 colon 38.9%

CC1(C)NC2=C(C(Nc3cccnc3)N1)C(c1ccc([N+](=O)[O-])cc1)C(C(=O)c1ccc(N=[N+]=[N-])cc1)O2 (configuration not stated)
inactive: T-47D breast 102% | BT-549 breast 99.7% | MDA-MB-435 melanoma 105% | SW-620 colon 104% | MCF7 breast 97.5% | HCT-116 colon 104% | HCC-2998 colon 110% | KM12 colon 105%

c1ccc2c(-c3nc(-c4c[nH]c5ncccc45)cs3)c[nH]c2c1
inactive: T-47D breast 93.8% | BT-549 breast 97% | MDA-MB-435 melanoma 84.8% | SW-620 colon 103% | MCF7 breast 83% | HCT-116 colon 95% | HCC-2998 colon 102% | KM12 colon 90.6%

Cc1cc(C)n(Cc2cc(C(C)(C)C)cc(C(C)(C)C)c2)c(=O)c1C#N
inactive: T-47D breast 79.3% | BT-549 breast 88.5% | MDA-MB-435 melanoma 102% | SW-620 colon 101% | MCF7 breast 88.4% | HCT-116 colon 79.3% | HCC-2998 colon 116% | KM12 colon 97.5%

C=C(C)[C@@H]1CC[C@]2(C(=O)N3CCN(CC)CC3)CC[C@]3(C)[C@H](CC[C@@H]4[C@@](C)(CCC(=O)N5CCN(CC)CC5)[C@H](C(=C)C)CC[C@]43C)[C@@H]12
inactive: T-47D breast 59.7% | BT-549 breast 78.7% | MDA-MB-435 melanoma 70.2% | SW-620 colon 49.9% | MCF7 breast 46.5% | HCT-116 colon 24.9% | HCC-2998 colon 75.7% | KM12 colon 54.2%

COc1ccc(C2NC(=O)Nc3ccccc32)c(OC)c1 (configuration not stated)
inactive: T-47D breast 91.4% | BT-549 breast 109% | MDA-MB-435 melanoma 101% | SW-620 colon 114% | MCF7 breast 84.6% | HCT-116 colon 104% | HCC-2998 colon 92.7% | KM12 colon 110%

COC(=O)[C@]12CC[C@@H](C)[C@H](C)[C@@H]1C1=CC[C@@H]3[C@@]4(C)C=C(O)C(=O)C(C)=C4CC[C@@]3(C)[C@]1(C)CC2
inactive: BT-549 breast 69.1% | MDA-MB-435 melanoma 49% | SW-620 colon 27.9% | MCF7 breast 17.2% | HCT-116 colon 18.1% | KM12 colon 30.3%
active: T-47D breast 5.51% | HCC-2998 colon 9.96%

Cc1cc(N(CCCNc2ccnc3cc(Cl)ccc23)Cc2ccco2)nc(N2CCOCC2)n1
inactive: T-47D breast 88.5% | BT-549 breast 58.4% | MDA-MB-435 melanoma 62.9% | SW-620 colon 63.3% | MCF7 breast 63.4% | HCT-116 colon 43.8% | HCC-2998 colon 87.4% | KM12 colon 79.3%

COc1ccc(NC(=S)N/N=C/c2ccccc2SSCCC(=O)OC[C@H]2O[C@H](O)[C@H](O)[C@@H](O)[C@@H]2O)cc1
inactive: T-47D breast 66% | BT-549 breast 68.9% | MDA-MB-435 melanoma 52.8% | SW-620 colon 93.5% | MCF7 breast 44.7% | HCT-116 colon 72.9% | HCC-2998 colon 94.2% | KM12 colon 63.3%

O=S(=O)(NCCNc1cc(-c2cn(-c3ccccc3)nc2-c2cccc(O)c2)ccn1)c1ccc(F)cc1
active: T-47D breast 7.88% | MDA-MB-435 melanoma 2.49% | HCC-2998 colon -34.9%
inactive: BT-549 breast 32.2% | SW-620 colon 18.8% | MCF7 breast 10.7% | HCT-116 colon 23.9% | KM12 colon 11.3%

COc1ccccc1-n1cnc(N)c1C(=O)c1cc(OC)c(OC)c(OC)c1
active: MDA-MB-435 melanoma -15%
inactive: T-47D breast 49.8% | BT-549 breast 47.1% | SW-620 colon 23.7% | MCF7 breast 12.4% | HCT-116 colon 24.5% | HCC-2998 colon 61.7% | KM12 colon 16.1%

COc1ccc(-c2n/c(=C\c3c(O)[nH]c4ccc(OC)cc34)cc3c2=Nc2ccccc2-3)cc1
inactive: T-47D breast 93% | HCC-2998 colon 22.7%
active: BT-549 breast -20.1% | MDA-MB-435 melanoma 3.6% | SW-620 colon 0.413% | MCF7 breast -22.7% | HCT-116 colon -72.6% | KM12 colon 8.66%

Cc1cc(C)c(NC(=O)c2sc3nc4c(cc3c2N)CCCC4)c(C)c1
active: MDA-MB-435 melanoma -13.6%
inactive: T-47D breast 36.2% | BT-549 breast 56.4% | SW-620 colon 30.5% | MCF7 breast 23.7% | HCT-116 colon 29.9% | HCC-2998 colon 87.6% | KM12 colon 34.9%

C=C(C)[C@@H]1CC[C@]2(C(=O)OC)CC[C@]3(C)[C@H](CC[C@@H]4[C@@](C)(CC/C(N)=N/O)[C@H](C(=C)C)CC[C@]43C)[C@@H]12
inactive: T-47D breast 91% | BT-549 breast 97.8% | MDA-MB-435 melanoma 101% | SW-620 colon 97.4% | MCF7 breast 88.3% | HCT-116 colon 89.8% | HCC-2998 colon 96.3% | KM12 colon 99.1%

Source: PubChem BioAssay (NCI)
